The supplement of paper PMC13380429

Tested on: Vero E6 infected with SARS-CoV-2
Experiment: inhibition of SARS-CoV-2 cytopathic effect; higher = more antiviral protection, active = above 15
Details: 48 h

Measured: inhibition of SARS-CoV-2 cytopathic effect

CN1CCC(NC(=O)c2cc(-c3c(O)cc(O)cc3Oc3ccc([N+](=O)[O-])cc3)on2)CC1
inactive: 1 nM 0.32% | 8.33 nM 0.21% | 100 nM 3.95% | 833.33 nM -1.5% | 10000 nM -5.98%

Cn1cccc1/C=C1\C(=O)NC(=O)c2ccccc21
inactive: 1 nM 2.55% | 8.33 nM -0.08% | 100 nM -1.24% | 833.33 nM -2.42% | 10000 nM 5%

COC(=O)N/N=C/c1c[n+]([O-])c2ccccc2[n+]1[O-] [carbadox]
inactive: 1 nM -0.14% | 8.33 nM -0.55% | 100 nM 0.99% | 833.33 nM -11.6% | 10000 nM 0.87%

CSc1nc(-c2ccc(F)cc2)c(-c2ccnc(N[C@@H](C)c3ccccc3)c2)[nH]1
inactive: 1 nM -3.63% | 8.33 nM -2.6% | 100 nM -5.98% | 833.33 nM -4.77% | 10000 nM 1.96%

c1ccc(CCNc2nc(-c3ccccc3)cs2)cc1 [fanetizole]
inactive: 1 nM -2.03% | 8.33 nM 1.7% | 100 nM -2.73% | 833.33 nM -0.64% | 10000 nM 1.58%

Cc1ccc([N+](=O)[O-])cc1S(=O)(=O)N(C)C
inactive: 1 nM -1.97% | 8.33 nM -4.63% | 100 nM -0.38% | 833.33 nM -0.5% | 10000 nM -0.2%

O=C(Nc1ccc(CN2CCOCC2)cc1)c1ccc(-c2cccc(Cl)c2)o1
inactive: 1 nM 0.42% | 8.33 nM -1.17% | 100 nM 0.17% | 833.33 nM 0.72% | 10000 nM -0.79%

CC1=NN=C(c2ccc(N)cc2)c2cc3c(cc2C1)OCO3
inactive: 1 nM -2.65% | 8.33 nM -5.13% | 100 nM -1.01% | 833.33 nM 2.88% | 10000 nM 0.44%

O=[N+]([O-])c1cn2c(n1)OC[C@@H](OCc1ccc(OC(F)(F)F)cc1)C2 [pretomanid]
inactive: 1 nM 0.26% | 8.33 nM 0.54% | 100 nM -0.43% | 833.33 nM -0.88% | 10000 nM 0.65%

C=CC(=O)Nc1cc(Nc2nccc(-c3cn(C)c4ccccc34)n2)c(OC)cc1N(C)CCN(C)C [osimertinib]
inactive: 1 nM 1.08% | 8.33 nM 0.08% | 100 nM -5.65% | 833.33 nM -10.8% | 10000 nM -16.5%

C[C@@]12CC[C@@H]3[C@@](CC[C@H]4[C@@]3(C)CCC[C@@]4(C)C(=O)O)(CC1=O)C2 [isosteviol]
inactive: 1 nM -1.01% | 8.33 nM 3.07% | 100 nM -0.69% | 833.33 nM 0.69% | 10000 nM 1.55%

Cn1ncc2c(N3CCOCC3)nc(-c3cccc(O)c3)nc21
inactive: 1 nM -0.24% | 8.33 nM -1.45% | 100 nM 0.03% | 833.33 nM 1.57% | 10000 nM -0.01%

Nc1cc(C(Cl)=C(Cl)Cl)c(S(N)(=O)=O)cc1S(N)(=O)=O [clorsulon]
inactive: 1 nM -0.52% | 8.33 nM 2.04% | 100 nM 2.84% | 833.33 nM -0.01% | 10000 nM -2.69%

COc1cc(F)c(C(C)C)cc1-c1ccc(C(F)(F)F)cc1CN1C(=O)O[C@H](c2cc(C(F)(F)F)cc(C(F)(F)F)c2)[C@@H]1C [anacetrapib]
inactive: 1 nM 0.72% | 8.33 nM 0.48% | 100 nM -1.02% | 833.33 nM -2.52% | 10000 nM 2.39%

COc1cc(N)cn[n+]1-c1ccccc1 [amezinium]
inactive: 1 nM -1.03% | 8.33 nM -0.58% | 100 nM 0.21% | 833.33 nM 0.15% | 10000 nM -1.56%

C[n+]1ccccc1C=NO [pralidoxime]
inactive: 1 nM 1.86% | 8.33 nM 0.25% | 100 nM 0.14% | 833.33 nM 0.94% | 10000 nM 1.11%

CCN(CC)CCOC(=O)C(Cc1cccc2ccccc12)CC1CCCO1 (mixture of isomers) [naftidrofuryl]
inactive: 1 nM 0.67% | 8.33 nM -0.29% | 100 nM 2.4% | 833.33 nM 1.45% | 10000 nM -1.13%

N[C@@H](Cc1c[nH]c2ccc(O)cc12)C(=O)O [5-hydroxytryptophan]
inactive: 1 nM -0.86% | 8.33 nM 0.52% | 100 nM 1.04% | 833.33 nM 2.16% | 10000 nM 2.55%

N[C@@H]1CN(c2c(F)cc3c(=O)c(C(=O)O)cn([C@@H]4C[C@@H]4F)c3c2Cl)CC12CC2 [sitafloxacin]
inactive: 1 nM -0.69% | 8.33 nM -3.2% | 100 nM -0.99% | 833.33 nM -1.2% | 10000 nM 5.19%
